The structures appear in SMILES notation. Calls of active or inactive are those of the source. Unless noted, how the calls were made is not given here.

The subject of assay [1] is Wnt5a (protein binding on small-molecule microarray). Nature of the assay: small molecules binding Wnt5a protein – biophysical, small-molecule microarray, 635/667 nm fluorescence, primary screen (AID 1142).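 Further: fluorescence read at 667 nm with signal to noise per printed feature.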 Particulars: 635 nm fluorescence, higher = more signal.
Assay [2] in a line: ATP-based viability of Huh7 replicon cells – cell-based, CellTiter-Glo luminescence, basal, 48 h, cytotoxicity control for HCV replication inhibitor project, primary screen (AID 1143).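 Further: Huh7 hepatoma cells carrying a hepatitis C replication reporter with no stimulus; test concentration not given here.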 The conditions noted are these: higher = more signal, called active from +8 up or from −8 down. On the technique in general: Replicon systems follow genome replication, usually without infectious particles.

Assay [3] can be described thus: Pseudomonas biofilm growth suppression – PAO1 strain, BacTiter-Glo luminescence, LB-PBS, primary screen (AID 1144). Particulars: P. aeruginosa PAO1 biofilm, 12 h, higher = more signal.
Assay [4] can be described thus: basal CRE-LacZ reporter activity in PC12 – cell-based, unstimulated, primary screen (AID 1145). The conditions noted are these: no forskolin, luminescence, 4.5 h, higher = more signal, called active from +8 up or from −8 down.
The nature of assay [5]: forskolin-driven CRE-LacZ activity in PC12 – cell-based, CRE-LacZ reporter, forskolin-stimulated, primary screen (AID 1146).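 Further: PC12 cells with 6xCRE LacZ reporter stimulated by forskolin 10 µM; beta-galactosidase reporter signal reflecting CREB driven transcription.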 Particulars: luminescence, 4.5 h, higher = more signal, called active from +8 up or from −8 down.
Assay [6] has as its target Streptavidin (Streptomyces avidinii) (UniProt P22629). As to the kind of experiment: compounds binding control protein streptavidin – biophysical, small-molecule microarray, 635/667 nm fluorescence, artefact control for SMM compound annotation, primary screen (AID 1147).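 Further: signal reflects streptavidin binding to arrayed compounds as a control protein.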 Particulars: higher = more signal.
A short description of assay [7]: probe aInhba binding on compound microarray – biochemical, small-molecule microarray, 635/667 nm fluorescence, primary screen (AID 1148).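 Further: score merges 667nm spot fluorescence with signal-to-noise for antibody binding to printed compounds.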 Particulars: higher = more signal.
Assay [8] addresses Torsin-1A (Homo sapiens) (UniProt O14656). As to the kind of experiment: TOR1A wild-type binding on microarray – cell lysate, small-molecule microarray, lysate, 635/667 nm, primary screen (AID 1149). Particulars: COS7 hTOR1A-WT lysate, 635 nm fluorescence, higher = more signal.
For assay [9] the target is unchanged. Nature of the assay: torsin A mutant lysate binding on microarrays – cell lysate, small-molecule microarray, COS7 lysate, 635/667 nm fluorescence, primary screen (AID 1150).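 Further: score pools 667 nm emission and signal to noise measuring lysate protein binding.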 Particulars: COS7 hTOR1A mutant lysate, 635 nm fluorescence, higher = more signal.
Assay [10] has as its system Sonic hedgehog protein (Shh). As to the kind of experiment: Sonic hedgehog microarray binding compounds – biochemical, small-molecule microarray, 635/667 nm fluorescence, primary screen (AID 1151).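 Further: Shh protein binding to compounds spotted on small-molecule microarray slides; score combines spot fluorescence intensity with signal-to-noise across triplicate slides.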 The conditions noted are these: 635 nm fluorescence, higher = more signal.
The nature of assay [11]: optical density shifts of acrAB sulA E. coli – strain DRC41, OD650, 48 h, E. coli filamentation inducer project, primary screen (AID 1152).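 Further: E. coli MC1000 strain DRC41 lacking acrAB efflux pump and sulA.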 Particulars: higher = more signal, called active from +8 up or from −8 down.
Assay [12] can be described thus: probe aLefty1 binding on compound microarray – biochemical, small-molecule microarray, 635/667 nm fluorescence, primary screen (AID 1153).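 Further: score merges spot fluorescence with signal-to-noise ratio from the scanned slide images.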 Particulars: higher = more signal.
Assay [13] is described as follows: plasmodial surface anion channel blockers, osmotic lysis – cell-based, P. falciparum Indochina, OD700, 1 h, primary screen (AID 1154). Particulars: P. falciparum Indochina infected RBC osmotic lysis, higher = more signal, called active from +8 up or from −8 down.
Assay [14] is described as follows: plasmodial surface anion channel blockers, osmotic lysis – cell-based, P. falciparum Indochina, OD700, 2 h, primary screen (AID 1155).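 Further: lysis reports solute entry through the parasite surface anion channel PSAC.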 The conditions noted are these: P. falciparum Indochina infected erythrocytes, higher = more signal, called active from +8 up or from −8 down.
The nature of assay [15]: changes in parasitized red cell lysis, either direction – P. falciparum Indochina, OD700, 3 h, PSAC antagonist project, primary screen (AID 1156). The conditions noted are these: P. falciparum-infected erythrocytes, osmotic lysis, higher = more signal, called active from +8 up or from −8 down.
Assay [16] is described as follows: plasmodial surface anion channel blockers, osmotic lysis – cell-based, P. falciparum Indochina, OD700, 18 h, primary screen (AID 1157). Particulars: P. falciparum Indochina infected erythrocytes, osmotic lysis OD700, 18 h; higher = more signal, called active from +8 up or from −8 down.
The nature of assay [17]: S6 kinase pathway phospho-S6 level changes – cell-based, A549, cytoblot, luminescence, serum-stimulated, primary screen (AID 1158).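 Further: serum-stimulated A549 lung adenocarcinoma cells; signal is phosphorylated S6 detected by cytoblot immunostaining with HRP secondary.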 The conditions noted are these: 5 h, higher = more signal.
The target of assay [18] is NADPH oxidase 2 (Homo sapiens) (UniProt P04839). Nature of the assay: compounds shifting NOX2 Amplex Red fluorescence – cell-based, HEK293-NOX2, PMA-stimulated, NOX inhibitor project, primary screen (AID 1159). Further: test concentration not given here. Particulars: 45 min, higher = more signal, called active from +8 up or from −8 down.
For assay [19], the target named is NADPH oxidase 4 (Homo sapiens) (UniProt Q9NPH5). As to the kind of experiment: compounds shifting NOX4 Amplex Red fluorescence – cell-based, HEK293-NOX4, tetracycline-induced, NOX inhibitor project, primary screen (AID 1160). The conditions noted are these: HEK293-NOX4, Amplex Red H2O2 fluorescence, 45 min; higher = more signal, called active from +8 up or from −8 down.

Assay [20] deals with NADPH oxidase 5 (Homo sapiens) (UniProt Q96PH1). As to the kind of experiment: compounds shifting NOX5 Amplex Red fluorescence – cell-based, HEK293-NOX5, NOX inhibitor project, primary screen (AID 1161). Particulars: HEK293-NOX5, ionomycin, 45 min, higher = more signal.
Sequence of NADPH oxidase 5 (Homo sapiens) (Q96PH1 whole entry, looked up): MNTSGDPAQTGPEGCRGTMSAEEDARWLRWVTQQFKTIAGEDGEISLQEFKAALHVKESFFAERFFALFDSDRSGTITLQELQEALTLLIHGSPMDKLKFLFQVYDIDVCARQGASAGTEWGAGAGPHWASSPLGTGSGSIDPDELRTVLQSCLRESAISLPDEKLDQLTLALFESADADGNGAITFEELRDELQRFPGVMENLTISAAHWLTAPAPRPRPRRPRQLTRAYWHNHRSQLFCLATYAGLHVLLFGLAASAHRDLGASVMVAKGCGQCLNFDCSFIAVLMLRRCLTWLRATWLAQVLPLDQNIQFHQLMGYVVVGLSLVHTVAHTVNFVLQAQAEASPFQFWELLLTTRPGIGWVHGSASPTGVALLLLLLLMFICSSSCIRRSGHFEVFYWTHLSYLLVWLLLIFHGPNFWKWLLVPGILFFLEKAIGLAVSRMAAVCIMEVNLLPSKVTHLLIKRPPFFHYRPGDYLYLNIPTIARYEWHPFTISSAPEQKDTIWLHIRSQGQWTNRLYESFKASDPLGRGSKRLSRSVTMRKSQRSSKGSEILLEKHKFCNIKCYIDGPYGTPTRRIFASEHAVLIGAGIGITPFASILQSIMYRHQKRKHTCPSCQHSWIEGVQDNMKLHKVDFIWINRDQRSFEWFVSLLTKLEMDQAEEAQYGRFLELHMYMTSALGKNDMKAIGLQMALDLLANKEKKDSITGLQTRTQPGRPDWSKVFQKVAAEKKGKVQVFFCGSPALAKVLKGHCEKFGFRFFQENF

Sequence of Torsin-1A (Homo sapiens) (O14656 whole entry, looked up): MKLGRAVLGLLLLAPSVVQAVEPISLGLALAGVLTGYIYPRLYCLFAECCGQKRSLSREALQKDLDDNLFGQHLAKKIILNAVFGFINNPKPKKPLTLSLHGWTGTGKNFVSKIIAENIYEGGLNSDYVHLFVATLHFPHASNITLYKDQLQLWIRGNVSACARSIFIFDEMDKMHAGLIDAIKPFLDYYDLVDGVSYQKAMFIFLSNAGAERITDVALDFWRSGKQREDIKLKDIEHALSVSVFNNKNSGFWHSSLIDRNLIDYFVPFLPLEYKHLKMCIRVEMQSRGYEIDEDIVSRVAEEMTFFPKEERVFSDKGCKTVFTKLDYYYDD
Sequence of Streptavidin (Streptomyces avidinii) (P22629 whole entry, looked up): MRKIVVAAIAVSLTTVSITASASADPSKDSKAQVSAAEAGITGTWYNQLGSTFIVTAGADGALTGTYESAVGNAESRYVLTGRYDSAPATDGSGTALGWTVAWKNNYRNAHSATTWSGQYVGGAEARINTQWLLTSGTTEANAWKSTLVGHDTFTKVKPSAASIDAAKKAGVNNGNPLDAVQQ
Sequence of NADPH oxidase 4 (Homo sapiens) (Q9NPH5 whole entry, looked up): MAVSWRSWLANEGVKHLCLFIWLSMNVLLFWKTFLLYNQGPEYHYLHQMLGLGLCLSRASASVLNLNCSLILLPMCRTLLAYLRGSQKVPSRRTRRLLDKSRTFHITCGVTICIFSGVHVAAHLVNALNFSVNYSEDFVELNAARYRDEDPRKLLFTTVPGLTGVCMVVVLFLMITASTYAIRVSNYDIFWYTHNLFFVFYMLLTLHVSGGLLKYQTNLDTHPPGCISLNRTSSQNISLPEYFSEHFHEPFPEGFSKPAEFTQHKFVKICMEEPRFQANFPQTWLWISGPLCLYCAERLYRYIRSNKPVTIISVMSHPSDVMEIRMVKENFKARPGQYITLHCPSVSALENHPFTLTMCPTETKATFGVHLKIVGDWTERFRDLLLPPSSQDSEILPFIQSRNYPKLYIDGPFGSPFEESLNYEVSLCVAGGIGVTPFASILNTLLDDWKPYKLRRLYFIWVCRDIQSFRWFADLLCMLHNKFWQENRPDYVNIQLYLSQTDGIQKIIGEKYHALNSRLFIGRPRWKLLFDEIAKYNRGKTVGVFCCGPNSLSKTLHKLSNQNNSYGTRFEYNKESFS
Sequence of NADPH oxidase 2 (Homo sapiens) (P04839 whole entry, looked up): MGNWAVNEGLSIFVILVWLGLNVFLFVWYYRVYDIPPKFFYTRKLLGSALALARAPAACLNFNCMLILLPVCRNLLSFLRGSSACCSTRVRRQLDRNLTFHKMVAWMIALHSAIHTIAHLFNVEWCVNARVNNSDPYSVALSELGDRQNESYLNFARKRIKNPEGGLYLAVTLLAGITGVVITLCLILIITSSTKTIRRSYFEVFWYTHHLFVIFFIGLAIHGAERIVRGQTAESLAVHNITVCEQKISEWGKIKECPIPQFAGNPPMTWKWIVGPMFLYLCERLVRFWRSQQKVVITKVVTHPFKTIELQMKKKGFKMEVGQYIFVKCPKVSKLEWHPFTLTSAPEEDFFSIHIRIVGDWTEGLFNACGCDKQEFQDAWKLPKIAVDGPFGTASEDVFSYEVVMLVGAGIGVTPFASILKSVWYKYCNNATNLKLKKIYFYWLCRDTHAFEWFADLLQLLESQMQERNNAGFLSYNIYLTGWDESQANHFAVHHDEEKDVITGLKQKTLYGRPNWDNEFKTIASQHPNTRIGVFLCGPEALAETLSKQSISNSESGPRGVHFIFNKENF

Take `COc1ccc(COC(=O)NN=C2C[C@@H](O)[C@@H](O)[C@@H]3[C@@H]4C(=O)N(Cc5ccccc5)C(=O)[C@@H]4CC[C@@H]23)cc1`: the composite z-score in assay [1] was -0.0129; in [6], -0.323; in [7] it was 0.0785; in [8], -0.0532; in assay [9], 0.226; in assay [10], 0.111. In assay [12], this compound registered a composite z-score of -0.0691. Further, the z-score in assay [2] is -0.19 (inactive); in assay [3] it was 0.99 (inactive); in assay [4], -0.655 (inactive); in [5], 0.426 (inactive); in assay [11], 0.619 (inactive); in [13], 1.48 (inactive). Also, the z-score in [14] was 0.363 (inactive); in [15] it was -0.188 (inactive); in assay [16], 0.648 (inactive); in assay [17], -0.12; in assay [18], -6.33 (inactive); in assay [19], 0.284 (inactive). Also, in assay [20], the z-score was -0.234.

For the compound `CCOC(=O)NN=C1C[C@@H](O)[C@@H](O)[C@@H]2[C@@H]3C(=O)N(c4ccc(F)cc4F)C(=O)[C@@H]3CC[C@H]12`, the composite z-score in assay [1] is 0.199; in [6] it was -0.0442; in assay [7] it was -0.0962; in assay [8] it was 0.49; in [9] it was 0.381; in assay [10], 0.404. In addition, in assay [12], the composite z-score was -0.0106. For the same compound, the z-score is -4.03 (inactive) in [2]; -1.05 (inactive) in [3]; -0.296 (inactive) in assay [4]; 0.409 (inactive) in assay [5]; -0.57 (inactive) in assay [11]; 1.03 (inactive) in assay [13]. Moreover, the z-score is -1.41 (inactive) in [14]; 0.465 (inactive) in assay [15]; -1.75 (inactive) in [16]; 0.245 in assay [17]; -4.88 (inactive) in assay [18]; -1.81 (inactive) in assay [19]. Moreover, the z-score in [20] is -0.472.

On to `CC(=O)OC[C@H]1O[C@H](CC=NOC[C@@H](O)COCc2ccco2)C=C[C@@H]1OC(C)=O`, for which the composite z-score in assay [1] is 0.364; in [6], -0.436; in assay [7] it was -0.183; in assay [8], 3.67; in assay [9] it was 3.65; in [10], 2.07. Further, the composite z-score in assay [12] was 0.0509. Also, the z-score was 0.0896 (inactive) in [2]; -0.196 (inactive) in [3]; -0.729 (inactive) in assay [4]; 0.25 (inactive) in [5]; 0.241 (inactive) in [11]; 0.77 (inactive) in assay [13]. Besides, the z-score in assay [14] was -0.161 (inactive); in [15] it was 0.482 (inactive); in [16] it was 0.515 (inactive); in assay [17], 0.0978; in assay [18], -0.431 (inactive); in [19], 0.748 (inactive). Further, the z-score in assay [20] worked out at 0.0957.

For `CC(C)[C@@H](OCc1ccccc1)[C@H](C)C=NOC[C@@H](O)[C@H]1O[C@@H]2OC(C)(C)O[C@@H]2[C@H]1O`, the composite z-score in assay [1] was 0.332; in [6] it was 1.61; in [7], -0.0695; in assay [8], 0.298; in [9], 0.284; in assay [10] it was 0.587. The compound further displayed a composite z-score in [12] of -0.25. For the same compound, the z-score in assay [2] was 0.226 (inactive); in assay [3] it was 0.0464 (inactive); in assay [4], -0.408 (inactive); in [5], 0.307 (inactive); in assay [11] it was -1.74 (inactive); in assay [13] it was 0.0248 (inactive). In addition, the z-score was -0.211 (inactive) in assay [14]; 0.122 (inactive) in assay [15]; 0.124 (inactive) in assay [16]; -0.898 in [17]; 1.09 (inactive) in assay [18]; -1.94 (inactive) in [19]. For the same compound, the z-score in [20] was found to be 0.165.

Source of the values: PubChem BioAssay.
